Measured values as given in PubChem BioAssay (Tox21).
Values joined by “and” are separate entries in the source; they are usually repeats but may differ in a detail not shown here. Identical values can stand only once. Results filed as inconclusive are left out. A call without a number means that no potency is given here. Some structures have more than one record in an assay (separate samples or runs), and their calls can disagree. Active and inactive are the calls of the source. Unless noted, the call rests on the fitted dose curve; in most records, active means well fitted curve in the direction sought with a large enough effect in the repeat runs; inconclusive means weak or mixed curves; inactive means no such curve, though single readings can be large; an effect the other way counts as inactive or inconclusive.

What was measured:
[1] = qHTS assay to identify small molecule agonists of the endoplasmic reticulum stress response signaling pathway - cell viability counter screen (AID 1159517; calls by dose curve; further: nearly all actives have a fitted effect of over 50% in size; further: potency means the concentration at half of the fitted maximal effect)
Outline: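 Cytotoxicity of test compounds toward ESRE-bla HeLa cells was assessed after 5 hr exposure. The luminescent CellTiter-Glo signal was measured 30 min after reagent addition.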

[2] = qHTS assay to identify small molecule antagonists of the retinoid-related orphan receptor gamma (ROR-gamma) signaling pathway - cell viability counter screen (AID 1159520); further: nearly all actives have a fitted effect of over 50% in size; further: potency means the concentration at half of the fitted maximal effect
Outline: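 Tet-on ROR gamma CHO cells (1,000/well) were plated 4 hr, given compounds in DMSO for 2 hr at 37 C, then induced with 1 uM final doxycycline for 16 hr. Viability was read as ATP by CellTiter-Glo luminescence after 30 min.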

[3] = qHTS assay to identify small molecule agonists of the AP-1 signaling pathway - cell viability counter screen (AID 1159525; calls by dose curve; further: nearly all actives have a fitted effect of over 55% in size; further: potency means the concentration at half of the fitted maximal effect)
Outline: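 Each titration point was normalised to DMSO and tetra n-octyl ammonium bromide controls. The read was Cell Titer Glo luminescence after 30 min at RT, following 5 h compound exposure of ME-180 AP-1-bla cells at 37 °C.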

[4] = qHTS assay to identify small molecule agonists of the AP-1 signaling pathway (AID 1159526; calls by dose curve; further: potency means the concentration at half of the fitted maximal effect)
[5] = biological target: Retinoic acid receptor RXR-alpha (Homo sapiens) (UniProt P19793); test: qHTS assay to identify small molecule agonists of the RXR signaling pathway (AID 1159527; calls by dose curve; further: nearly all actives have a fitted effect of over 35% in size)
Outline: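 Reporter activation is measured as beta-lactamase activity via FRET substrate cleavage (emission 460/530 nm) in HEK 293T cells expressing an RXR-alpha-driven bla construct, following 16 hr compound exposure at 37 C.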

[6] = qHTS assay to identify small molecule agonists of the RXR signaling pathway - cell viability counter screen (AID 1159529); further: nearly all actives have a fitted effect of over 50% in size; further: potency means the concentration at half of the fitted maximal effect
Outline: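 Tox21 10K compounds were tested for cytotoxicity against GeneBLAzer RXR-alpha HEK 293T cells grown in 2% charcoal-stripped FBS. Exposure lasted 16 hr at 37 C, 5% CO2; viability read by CellTiter-Glo luminescence.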

[7] = qHTS assay to identify small molecule antagonists of the retinoid acid receptor (RAR) signaling pathway - cell viability counter screen (AID 1159551); further: nearly all actives have a fitted effect of over 35% in size; further: potency means the concentration at half of the fitted maximal effect
Outline: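 Viability of C3RL4 cells is quantified from ATP by luminescence after 6 h treatment at 37 C with compounds and 1 uM retinol.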

[8] = qHTS assay to identify small molecule antagonists of the retinoic acid receptor (RAR) signaling pathway (AID 1159552; further: nearly all actives have a fitted effect of over 50% in size; further: potency means the concentration at half of the fitted maximal effect)
Outline: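 Overnight-plated C3RL4 reporter cells get compound, then retinol to 1 uM final; plates sit 6 hr at 37 C, 5% CO2. A luciferase reagent is added and light output recorded after 30 min at room temperature.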

[9] = qHTS assay to identify small molecule agonists of the retinoic acid receptor (RAR) signaling pathway (AID 1159553); further: potency means the concentration at half of the fitted maximal effect
Outline: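 Compounds dissolved in DMSO were pinned onto C3RL4 cells seeded the previous day, and plates were held 6 hr at 37 C. RARE-driven luciferase output was then read by luminescence.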

[10] = qHTS assay to identify small molecule antagonists of the estrogen related receptor (ERR) signaling pathway from Tox21 library - cell viability counter screen (AID 1224834); further: nearly all actives have a fitted effect of over 30% in size; further: potency means the concentration at half of the fitted maximal effect
Outline: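 In this quantitative HTS format, ERR cells receive compounds in DMSO and are incubated for 17.5 h at 37 C. Live-cell protease activity is then detected with CellTiter-Fluor.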

[11] = biological target: Luciferin 4-monooxygenase (Photinus pyralis) (UniProt P08659); test: qHTS assay to identify small molecule inhibitors of firefly luciferase (AID 1224835); further: nearly all actives have a fitted effect of over 25% in size; further: potency means the concentration at half of the fitted maximal effect
Outline: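 Quantitative HTS format; KM concentrations of both substrates. Purified P. pyralis FLuc activity quantified from luminescence images.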

[12] = biological target: Nuclear receptor ROR-gamma (Homo sapiens) (UniProt P51449); test: qHTS assay to identify small molecule antagonists of the retinoid-related orphan receptor gamma (ROR-gamma) signaling pathway (AID 1159521; further: nearly all actives have a fitted effect of over 50% in size; further: potency means the concentration at half of the fitted maximal effect)
Outline: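 Readout: ONE-Glo luciferase luminescence, 30 min at room temperature. System: Tet-on RORγ CHO, RORE-LUC. Sequence: compound 2 h, doxycycline 1 uM final, 16 h at 37 C.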

[13] = qHTS assay to identify small molecule antagonists of the estrogen related receptor (ERR) signaling pathway - cell viability counter screen (AID 1224818);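 further: series mostly up to about 46 µM; viability measured after 17.5 h of compound exposure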
Outline: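 Cytotoxicity check run alongside the ERR antagonist screen: cells exposed to test compounds 17.5 h at 37 C, viability taken as CellTiter-Fluor fluorescence intensity.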

[14] = qHTS assay to identify small molecule antagonists of the estrogen related receptor signaling pathway with the pleiotropic PPARgamma coactivator (PGC) cell viability counter screen (AID 1224822;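 further: series mostly up to about 46 µM; viability read after 17.5 h compound exposure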)
Outline: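 Viable cell signal (CellTiter-Fluor, 30 min, 37 C/5% CO2) was measured in PGC/ERR cells after a 17.5 h compound incubation.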

Retinoic acid receptor RXR-alpha (Homo sapiens), sequence (P19793 whole entry, looked up): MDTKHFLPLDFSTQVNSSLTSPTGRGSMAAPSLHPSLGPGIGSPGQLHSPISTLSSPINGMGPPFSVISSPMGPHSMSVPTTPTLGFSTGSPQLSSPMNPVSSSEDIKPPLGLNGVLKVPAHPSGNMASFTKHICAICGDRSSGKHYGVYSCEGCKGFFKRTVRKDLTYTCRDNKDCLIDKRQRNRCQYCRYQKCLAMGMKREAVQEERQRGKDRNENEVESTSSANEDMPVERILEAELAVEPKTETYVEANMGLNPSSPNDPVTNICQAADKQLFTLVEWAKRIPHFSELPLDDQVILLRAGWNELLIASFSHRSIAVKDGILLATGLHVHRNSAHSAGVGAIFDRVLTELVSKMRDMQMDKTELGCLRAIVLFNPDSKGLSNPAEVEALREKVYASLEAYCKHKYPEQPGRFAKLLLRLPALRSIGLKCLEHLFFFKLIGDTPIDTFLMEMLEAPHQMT
Luciferin 4-monooxygenase (Photinus pyralis), sequence (P08659 whole entry, looked up): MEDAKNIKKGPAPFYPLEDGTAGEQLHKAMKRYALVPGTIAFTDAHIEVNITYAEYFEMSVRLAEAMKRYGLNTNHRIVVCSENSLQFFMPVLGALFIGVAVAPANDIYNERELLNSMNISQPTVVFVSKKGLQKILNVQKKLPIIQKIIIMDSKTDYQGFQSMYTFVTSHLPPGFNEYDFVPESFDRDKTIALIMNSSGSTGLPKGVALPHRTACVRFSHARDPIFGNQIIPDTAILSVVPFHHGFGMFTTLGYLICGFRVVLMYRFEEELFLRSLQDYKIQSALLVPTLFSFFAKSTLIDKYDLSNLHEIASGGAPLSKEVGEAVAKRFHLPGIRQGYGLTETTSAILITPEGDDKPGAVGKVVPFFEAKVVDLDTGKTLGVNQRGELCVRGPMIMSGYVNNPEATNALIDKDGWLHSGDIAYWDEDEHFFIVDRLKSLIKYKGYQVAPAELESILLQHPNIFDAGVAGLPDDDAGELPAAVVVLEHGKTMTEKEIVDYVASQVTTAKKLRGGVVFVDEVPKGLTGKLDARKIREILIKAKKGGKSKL

Row | Structure (SMILES) | Potency [1] | Potency [2] | Potency [3] | Potency [4] | outcome [5] | Potency [6] | Potency [7] | Potency [8] | Potency [9] | Potency [10] | Potency [11] | Potency [12] | outcome [13] | Potency [14]
1 | N#CCCSCCC#N | inactive | inactive | inactive | inactive | inactive | inactive | inactive | inactive | inactive | inactive | inactive |  |  | 
2 | C=CC(=O)OCC(COC(=O)C=C)(COC(=O)C=C)COC(=O)C=C | 12.3 µM (active) |  |  |  |  | 17.4 µM (active) |  | 13.7 µM (active) | 1.93 µM (active) | 9.69 µM (active) | inactive | 3.44 µM (active) |  | 
3 | BrCC(Br)c1ccccc1 (configuration not stated) |  | inactive | inactive | inactive | inactive | inactive | inactive | inactive |  | inactive |  | inactive |  | 
4 | CCSC(C)CC1CC(=O)C(/C(CC)=N/OC/C=C/Cl)=C(O)C1 (configuration not stated) |  | inactive | inactive | inactive | inactive | inactive | inactive | inactive |  | inactive | inactive | inactive |  | 
5 | CCC(C)c1cc([N+](=O)[O-])cc([N+](=O)[O-])c1OC(=O)C=C(C)C (configuration not stated) | inactive |  | inactive |  |  |  |  |  |  | 27.3 µM (active) | inactive | 17.2 µM (active) |  | 
6 | S=C(SSC(=S)N1CCCCC1)N1CCCCC1 | inactive | 0.188 µM (active) |  |  |  | 0.12 µM (active) | inactive |  |  | 0.531 µM (active) | 1.74 µM (active) | 0.15 µM (active) |  | 
7 | CCCCCCCCCCCCCCCC[N+](C)(C)C | 23.7 µM (active) and 43.6 µM (active) | 29.5 µM (active) and 61.1 µM (active) and 29.8 µM (active) | 49 µM (active) and 26.8 µM (active) |  |  | 10.6 µM (active) and 24.5 µM (active) and 12 µM (active) |  |  |  | 23.5 µM (active) and 61.1 µM (active) and 18.8 µM (active) | inactive | 7.42 µM (active) and 12.2 µM (active) and 5.96 µM (active) |  | 
8 | CCCN(CC)CC1COC2(CCC(C(C)(C)C)CC2)O1 (configuration not stated) |  | inactive | inactive | inactive | inactive | inactive | inactive | inactive | inactive | inactive | inactive | inactive |  | 
9 | CN(C)CCc1c[nH]c2cccc(O)c12 | inactive | inactive | inactive |  |  |  | inactive |  |  | inactive | inactive | inactive |  | 
10 | Oc1ccccc1Br |  | inactive | inactive | inactive | inactive | inactive | inactive | inactive |  | inactive | inactive | inactive |  | 
11 | O=C(O)COc1nc(Cl)c(Cl)cc1Cl | inactive | inactive | inactive | inactive |  |  | inactive | inactive |  | inactive | inactive |  | inactive | inactive
12 | CN(C)[C@@H]1C(=O)C(C(N)=O)=C(O)[C@@]2(O)C(=O)C3=C(O)c4c(O)ccc(Cl)c4[C@@](C)(O)[C@H]3C[C@@H]12 | inactive | inactive | inactive |  |  | inactive | inactive |  | inactive |  | inactive | 49.6 µM (active) |  | 
13 | Cc1cc(C(F)(C(F)(F)F)C(F)(F)F)ccc1NC(=O)c1cccc(I)c1C(=O)NC(C)(C)CS(C)(=O)=O | inactive | inactive |  |  | inactive |  | inactive | inactive | inactive | inactive | inactive |  |  | 
14 | C[As+](C)(C)CC(=O)[O-] |  | inactive | inactive | 43.6 µM (active) | inactive | inactive | inactive | inactive |  | inactive | inactive | inactive |  | 
15 | CCCCCCCCCCCCCCCC[n+]1ccccc1 | 34.7 µM (active) and 34.2 µM (active) and 12 µM (active) | 54.5 µM (active) [middle of 4 runs] | 32.3 µM (active) and 54.9 µM (active) and 43 µM (active) |  |  | 17.1 µM (active) [middle of 4 runs] | 63.9 µM (active) and 54.5 µM (active) and 53.7 µM (active) |  |  | 32 µM (active) [middle of 4 runs] | inactive | 4.27 µM (active) [middle of 4 runs] |  | 
16 | [Cl][Sb]([Cl])[Cl] | inactive | 48.6 µM (active) | inactive |  |  | inactive | inactive | inactive |  | 21.7 µM (active) | inactive | 5.45 µM (active) |  | 
17 | CC(=O)OC1(c2ccccc2)CCN(CCc2ccccc2)CC1 | inactive | inactive | inactive |  | inactive | inactive | inactive | inactive | inactive |  | inactive |  |  | 
18 | ClCc1ccccc1CCl |  | 43.3 µM (active) | inactive | inactive | inactive | inactive | inactive | inactive |  | inactive | inactive | 54.5 µM (active) |  | 
19 | COc1ccc(N)cc1N | inactive |  | 50.5 µM (active) and inactive |  | inactive |  | inactive |  |  | 31.6 µM (active) | 41.2 µM (active) | 7.08 µM (active) and 14.7 µM (active) |  | 
20 | c1ccc(Nc2ccc3ccccc3c2)cc1 | inactive |  | 48.7 µM (active) |  | inactive | 43.4 µM (active) |  | inactive | 3.05 µM (active) and 8.63 µM (active) | inactive | 22.3 µM (active) and 31.7 µM (active) | inactive |  | 
21 | [Cd+2].[Cl-].[Cl-] | inactive | 27.5 µM (active) | inactive |  |  | 17.5 µM (active) and 24.5 µM (active) | inactive |  |  | 24.5 µM (active) and 6.11 µM (active) |  |  |  | 
22 | Nc1ccccc1C(=O)Oc1ccc2ccccc2c1 | 43.6 µM (active) |  |  |  |  |  | inactive | inactive | 0.193 µM (active) | inactive | 1.78 µM (active) | inactive |  | 
23 | O=[N+]([O-])c1ccc(Oc2ccc(C(F)(F)F)cc2[N+](=O)[O-])cc1 | inactive |  | inactive | inactive |  | inactive | inactive |  |  |  | inactive | inactive |  | 
24 | Clc1ccc(CO/N=C(\Cn2ccnc2)c2ccc(Cl)cc2Cl)c(Cl)c1 | 23.9 µM (active) | 26.6 µM (active) |  |  |  |  |  |  |  | 26.6 µM (active) | inactive | 26.6 µM (active) |  | 
25 | CC(C)CBr |  | inactive | inactive | inactive | inactive | inactive | inactive | inactive |  | inactive | inactive | inactive |  | 
